Measurements taken from the supplement of paper PMC7765376.
Counter-ions that a name gives are not always drawn. Whole data set: some 1,500 compounds, median “Excess HSA synergy score (sum over dose matrix of excess over highest single agent)” near 43, cut for the lowest 2% near -900. Many of the other results were omitted from the sample, so the lowest values are more common in it than they were.

Tested on: PEO-1
Test: Excess HSA synergy score (sum over dose matrix of excess over highest single agent) (score (summed % response)); higher = less synergy / more antagonism (negative = synergy)
Details: 72 h, read-out: viability/apoptosis luminescence (CellTiter-Glo or Caspase3-Glo / not stated per table)
[1] = matrix design: 6x6, 5-fold dilutions (primary screen)
[2] = matrix design: 10x10, 9-step dilutions (confirmatory)

With `O=C(N[C@@H](c1ccccc1)[C@@H]1CCCCN1)c1cccc(C(F)(F)F)c1Cl` + CC[C@H](NC(=O)[C@H](C)NC)C(=O)N1C[C@@H](O)C[C@H]1Cc1c(-c2[nH]c3cc(F)ccc3c2C[C@@H]2C[C@H](O)CN2C(=O)[C@H](CC)NC(=O)[C@H](C)NC)[nH]c2cc(F)ccc12 [Birinapant] the “Excess HSA synergy score” value [1] was 61.9.

For `CCc1cc(-c2n[nH]c(C)c2-c2ccc3c(c2)OCCO3)c(O)cc1O` + CC[C@H](NC(=O)[C@H](C)NC)C(=O)N1C[C@@H](O)C[C@H]1Cc1c(-c2[nH]c3cc(F)ccc3c2C[C@@H]2C[C@H](O)CN2C(=O)[C@H](CC)NC(=O)[C@H](C)NC)[nH]c2cc(F)ccc12 [Birinapant], the “Excess HSA synergy score” value [1] was 405.

`CC1(C)O[C@H]2CC(=O)OC[C@]23[C@H]2CC[C@@]4(C)[C@H](c5ccoc5)OC(=O)[C@H]5O[C@]54[C@]2(C)C(=O)C[C@@H]13` [Limonin] + CC[C@H](NC(=O)[C@H](C)NC)C(=O)N1C[C@@H](O)C[C@H]1Cc1c(-c2[nH]c3cc(F)ccc3c2C[C@@H]2C[C@H](O)CN2C(=O)[C@H](CC)NC(=O)[C@H](C)NC)[nH]c2cc(F)ccc12 [Birinapant] was tested, and the “Excess HSA synergy score” value [1] was 15.5.

In the case of `CC[C@@]1(O)C(=O)OCc2c1cc1n(c2=O)Cc2cc3c(CN(C)C)c(O)ccc3nc2-1` [Topotecan hydrochloride] + CC[C@H](NC(=O)[C@H](C)NC)C(=O)N1C[C@@H](O)C[C@H]1Cc1c(-c2[nH]c3cc(F)ccc3c2C[C@@H]2C[C@H](O)CN2C(=O)[C@H](CC)NC(=O)[C@H](C)NC)[nH]c2cc(F)ccc12 [Birinapant], the “Excess HSA synergy score” value [1] is reported as -166 and the “Excess HSA synergy score” value [2] is reported as -963.

`COC1=C2C[C@@H](C)C[C@H](OC)[C@H](O)[C@@H](C)/C=C(\C)[C@H](OC(N)=O)[C@@H](OC)/C=C\C=C(/C)C(=O)NC(=CC1=O)C2=O` [Geldanamycin] + CC[C@H](NC(=O)[C@H](C)NC)C(=O)N1C[C@@H](O)C[C@H]1Cc1c(-c2[nH]c3cc(F)ccc3c2C[C@@H]2C[C@H](O)CN2C(=O)[C@H](CC)NC(=O)[C@H](C)NC)[nH]c2cc(F)ccc12 [Birinapant] was tested, and the “Excess HSA synergy score” value [1] was 115 and the “Excess HSA synergy score” value [2] was -710.

`Cn1cc(/C=C/C(=O)c2cccc(F)c2)cc1/C=C/C(=O)NO` + CC[C@H](NC(=O)[C@H](C)NC)C(=O)N1C[C@@H](O)C[C@H]1Cc1c(-c2[nH]c3cc(F)ccc3c2C[C@@H]2C[C@H](O)CN2C(=O)[C@H](CC)NC(=O)[C@H](C)NC)[nH]c2cc(F)ccc12 [Birinapant] was tested, and the “Excess HSA synergy score” value [1] was 132.

With `Cc1c[nH]c(/C=C2\C(=O)Nc3ccccc32)c1CCC(=O)O` + CC[C@H](NC(=O)[C@H](C)NC)C(=O)N1C[C@@H](O)C[C@H]1Cc1c(-c2[nH]c3cc(F)ccc3c2C[C@@H]2C[C@H](O)CN2C(=O)[C@H](CC)NC(=O)[C@H](C)NC)[nH]c2cc(F)ccc12 [Birinapant] the “Excess HSA synergy score” value [1] was 54.2.

In the case of `CCc1c2c(nc3ccc(O)cc13)-c1cc3c(c(=O)n1C2)COC(=O)[C@]3(O)CC` + CC[C@H](NC(=O)[C@H](C)NC)C(=O)N1C[C@@H](O)C[C@H]1Cc1c(-c2[nH]c3cc(F)ccc3c2C[C@@H]2C[C@H](O)CN2C(=O)[C@H](CC)NC(=O)[C@H](C)NC)[nH]c2cc(F)ccc12 [Birinapant], the “Excess HSA synergy score” value [1] is reported as 0.514.

For `CC[C@@]1(O)C[C@H](O[C@H]2C[C@H](N(C)C)[C@H](O[C@H]3C[C@H](O)[C@H](O[C@H]4CCC(=O)[C@H](C)O4)[C@H](C)O3)[C@H](C)O2)c2c(cc3c(c2O)C(=O)c2c(O)cccc2C3=O)[C@H]1C(=O)OC` [Aclarubicin] + CC[C@H](NC(=O)[C@H](C)NC)C(=O)N1C[C@@H](O)C[C@H]1Cc1c(-c2[nH]c3cc(F)ccc3c2C[C@@H]2C[C@H](O)CN2C(=O)[C@H](CC)NC(=O)[C@H](C)NC)[nH]c2cc(F)ccc12 [Birinapant], the “Excess HSA synergy score” value [1] was -147 and the “Excess HSA synergy score” value [2] was -1130.

In the case of `CCCCCN(CCC12CC3CC(CC(C3)C1)C2)C(=O)NCCCc1ccncc1` + CC[C@H](NC(=O)[C@H](C)NC)C(=O)N1C[C@@H](O)C[C@H]1Cc1c(-c2[nH]c3cc(F)ccc3c2C[C@@H]2C[C@H](O)CN2C(=O)[C@H](CC)NC(=O)[C@H](C)NC)[nH]c2cc(F)ccc12 [Birinapant], the “Excess HSA synergy score” value [1] is reported as 297.

`CC[C@@]1(O)C(=O)OCc2c1cc1n(c2=O)Cc2cc3cc(O)ccc3nc2-1` [10-hydroxycamptothecin] + CC[C@H](NC(=O)[C@H](C)NC)C(=O)N1C[C@@H](O)C[C@H]1Cc1c(-c2[nH]c3cc(F)ccc3c2C[C@@H]2C[C@H](O)CN2C(=O)[C@H](CC)NC(=O)[C@H](C)NC)[nH]c2cc(F)ccc12 [Birinapant] was tested, and the “Excess HSA synergy score” value [1] was -38.5.

In the case of `COc1cccc2c1C(=O)c1c(O)c3c(c(O)c1C2=O)C[C@@](O)(C(=O)CO)C[C@@H]3O[C@H]1C[C@H](N)[C@H](O)[C@H](C)O1` [Doxorubicin] + CC[C@H](NC(=O)[C@H](C)NC)C(=O)N1C[C@@H](O)C[C@H]1Cc1c(-c2[nH]c3cc(F)ccc3c2C[C@@H]2C[C@H](O)CN2C(=O)[C@H](CC)NC(=O)[C@H](C)NC)[nH]c2cc(F)ccc12 [Birinapant], the “Excess HSA synergy score” value [1] is reported as -136.

For `COc1cccc2c1C(=O)c1c(O)c3c(c(O)c1C2=O)C[C@@](O)(C(=O)CO)C[C@@H]3O[C@H]1C[C@H](N)[C@@H](O)[C@H](C)O1` [Epirubicin hydrochloride] + CC[C@H](NC(=O)[C@H](C)NC)C(=O)N1C[C@@H](O)C[C@H]1Cc1c(-c2[nH]c3cc(F)ccc3c2C[C@@H]2C[C@H](O)CN2C(=O)[C@H](CC)NC(=O)[C@H](C)NC)[nH]c2cc(F)ccc12 [Birinapant], the “Excess HSA synergy score” value [1] was -93.1.

In the case of `O=C(C1CC1)N1CC[C@@H](Cn2c(-c3ccc(-c4ccc5occc5c4)cc3)nc3cnccc32)C1` + CC[C@H](NC(=O)[C@H](C)NC)C(=O)N1C[C@@H](O)C[C@H]1Cc1c(-c2[nH]c3cc(F)ccc3c2C[C@@H]2C[C@H](O)CN2C(=O)[C@H](CC)NC(=O)[C@H](C)NC)[nH]c2cc(F)ccc12 [Birinapant], the “Excess HSA synergy score” value [1] is reported as 117.

For `CCc1cc2c(cc1N1CCC(N3CCOCC3)CC1)C(C)(C)c1[nH]c3cc(C#N)ccc3c1C2=O` + CC[C@H](NC(=O)[C@H](C)NC)C(=O)N1C[C@@H](O)C[C@H]1Cc1c(-c2[nH]c3cc(F)ccc3c2C[C@@H]2C[C@H](O)CN2C(=O)[C@H](CC)NC(=O)[C@H](C)NC)[nH]c2cc(F)ccc12 [Birinapant], the “Excess HSA synergy score” value [1] was 183.
